The full data set covers some 8,800 targets. This sample favours those with a hit. About 0.5% of all pairs of compound and target were hits. A number with no mark means an inactive call.

Chain of UniProt O96013 (O96013 whole entry, looked up): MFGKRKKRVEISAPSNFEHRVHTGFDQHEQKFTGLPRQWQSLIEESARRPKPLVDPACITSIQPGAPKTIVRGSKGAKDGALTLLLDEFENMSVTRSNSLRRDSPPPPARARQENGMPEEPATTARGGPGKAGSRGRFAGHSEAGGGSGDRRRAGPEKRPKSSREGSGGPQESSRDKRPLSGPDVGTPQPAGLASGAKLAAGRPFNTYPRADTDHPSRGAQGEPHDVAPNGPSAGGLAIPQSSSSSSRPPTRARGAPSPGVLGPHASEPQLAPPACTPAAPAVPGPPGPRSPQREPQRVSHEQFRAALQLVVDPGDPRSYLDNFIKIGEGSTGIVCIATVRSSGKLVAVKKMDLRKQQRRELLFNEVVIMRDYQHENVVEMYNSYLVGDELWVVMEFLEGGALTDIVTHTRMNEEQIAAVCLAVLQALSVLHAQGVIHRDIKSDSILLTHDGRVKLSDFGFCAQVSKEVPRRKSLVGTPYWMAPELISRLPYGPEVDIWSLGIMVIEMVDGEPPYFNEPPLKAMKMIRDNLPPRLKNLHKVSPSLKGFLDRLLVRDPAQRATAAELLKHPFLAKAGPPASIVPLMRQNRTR
Chain of UniProt P42695 (P42695 whole entry, looked up): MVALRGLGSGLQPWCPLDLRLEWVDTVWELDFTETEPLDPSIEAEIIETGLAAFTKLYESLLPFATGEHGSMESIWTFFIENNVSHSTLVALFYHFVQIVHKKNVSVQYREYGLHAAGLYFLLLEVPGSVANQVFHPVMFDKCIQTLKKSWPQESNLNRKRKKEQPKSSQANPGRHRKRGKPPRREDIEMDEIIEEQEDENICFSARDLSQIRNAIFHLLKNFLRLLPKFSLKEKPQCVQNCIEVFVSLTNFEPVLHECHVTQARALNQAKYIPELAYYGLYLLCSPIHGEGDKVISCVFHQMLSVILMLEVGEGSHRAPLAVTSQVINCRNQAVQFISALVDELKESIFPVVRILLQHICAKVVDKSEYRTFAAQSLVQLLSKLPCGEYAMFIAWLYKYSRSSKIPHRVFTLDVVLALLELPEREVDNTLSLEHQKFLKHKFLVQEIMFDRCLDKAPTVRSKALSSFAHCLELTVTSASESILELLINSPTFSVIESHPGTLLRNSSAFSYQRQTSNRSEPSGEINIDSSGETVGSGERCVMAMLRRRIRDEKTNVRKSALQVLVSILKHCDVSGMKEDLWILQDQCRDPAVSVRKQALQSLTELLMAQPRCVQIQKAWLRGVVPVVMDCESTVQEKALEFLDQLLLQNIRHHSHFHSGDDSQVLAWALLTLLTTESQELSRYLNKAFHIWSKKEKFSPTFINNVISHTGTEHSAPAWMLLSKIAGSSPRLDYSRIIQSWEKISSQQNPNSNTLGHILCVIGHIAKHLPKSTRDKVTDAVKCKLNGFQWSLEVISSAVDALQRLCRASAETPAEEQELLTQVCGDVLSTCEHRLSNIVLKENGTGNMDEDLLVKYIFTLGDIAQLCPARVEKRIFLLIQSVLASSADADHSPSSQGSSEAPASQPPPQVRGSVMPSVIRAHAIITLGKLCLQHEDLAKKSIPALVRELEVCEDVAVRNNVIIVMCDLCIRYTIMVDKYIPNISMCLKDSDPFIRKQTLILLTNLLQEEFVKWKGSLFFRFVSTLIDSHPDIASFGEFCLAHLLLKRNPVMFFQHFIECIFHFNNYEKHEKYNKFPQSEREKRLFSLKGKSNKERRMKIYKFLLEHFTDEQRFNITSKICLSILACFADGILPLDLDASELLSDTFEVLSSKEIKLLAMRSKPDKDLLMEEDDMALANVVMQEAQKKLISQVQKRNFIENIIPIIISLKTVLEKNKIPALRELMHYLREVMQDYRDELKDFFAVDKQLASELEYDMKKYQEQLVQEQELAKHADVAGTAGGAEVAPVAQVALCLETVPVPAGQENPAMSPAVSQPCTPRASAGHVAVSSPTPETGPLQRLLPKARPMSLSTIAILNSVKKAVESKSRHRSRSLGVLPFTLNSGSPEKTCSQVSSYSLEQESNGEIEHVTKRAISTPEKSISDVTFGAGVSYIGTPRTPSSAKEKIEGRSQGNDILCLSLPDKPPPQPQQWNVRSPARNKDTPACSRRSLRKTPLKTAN
Chain of UniProt P49757 (P49757 whole entry, looked up): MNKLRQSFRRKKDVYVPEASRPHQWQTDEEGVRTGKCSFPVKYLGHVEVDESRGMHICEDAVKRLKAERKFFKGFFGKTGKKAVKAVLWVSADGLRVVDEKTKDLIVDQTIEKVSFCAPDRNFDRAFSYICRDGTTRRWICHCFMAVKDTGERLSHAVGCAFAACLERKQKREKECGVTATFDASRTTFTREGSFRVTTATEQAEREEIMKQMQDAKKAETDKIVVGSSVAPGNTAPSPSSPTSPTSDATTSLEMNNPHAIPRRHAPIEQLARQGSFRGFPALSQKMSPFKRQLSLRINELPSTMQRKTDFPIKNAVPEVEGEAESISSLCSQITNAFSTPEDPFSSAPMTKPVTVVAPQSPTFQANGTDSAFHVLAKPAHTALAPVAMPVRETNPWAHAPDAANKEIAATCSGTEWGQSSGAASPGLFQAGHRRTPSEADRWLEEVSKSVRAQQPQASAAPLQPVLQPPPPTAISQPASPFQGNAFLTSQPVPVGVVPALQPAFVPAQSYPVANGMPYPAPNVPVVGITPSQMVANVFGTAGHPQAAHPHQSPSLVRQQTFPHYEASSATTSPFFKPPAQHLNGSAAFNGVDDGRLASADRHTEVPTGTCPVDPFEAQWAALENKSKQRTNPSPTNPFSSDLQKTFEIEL
Chain of UniProt Q15021 (Q15021 whole entry, looked up): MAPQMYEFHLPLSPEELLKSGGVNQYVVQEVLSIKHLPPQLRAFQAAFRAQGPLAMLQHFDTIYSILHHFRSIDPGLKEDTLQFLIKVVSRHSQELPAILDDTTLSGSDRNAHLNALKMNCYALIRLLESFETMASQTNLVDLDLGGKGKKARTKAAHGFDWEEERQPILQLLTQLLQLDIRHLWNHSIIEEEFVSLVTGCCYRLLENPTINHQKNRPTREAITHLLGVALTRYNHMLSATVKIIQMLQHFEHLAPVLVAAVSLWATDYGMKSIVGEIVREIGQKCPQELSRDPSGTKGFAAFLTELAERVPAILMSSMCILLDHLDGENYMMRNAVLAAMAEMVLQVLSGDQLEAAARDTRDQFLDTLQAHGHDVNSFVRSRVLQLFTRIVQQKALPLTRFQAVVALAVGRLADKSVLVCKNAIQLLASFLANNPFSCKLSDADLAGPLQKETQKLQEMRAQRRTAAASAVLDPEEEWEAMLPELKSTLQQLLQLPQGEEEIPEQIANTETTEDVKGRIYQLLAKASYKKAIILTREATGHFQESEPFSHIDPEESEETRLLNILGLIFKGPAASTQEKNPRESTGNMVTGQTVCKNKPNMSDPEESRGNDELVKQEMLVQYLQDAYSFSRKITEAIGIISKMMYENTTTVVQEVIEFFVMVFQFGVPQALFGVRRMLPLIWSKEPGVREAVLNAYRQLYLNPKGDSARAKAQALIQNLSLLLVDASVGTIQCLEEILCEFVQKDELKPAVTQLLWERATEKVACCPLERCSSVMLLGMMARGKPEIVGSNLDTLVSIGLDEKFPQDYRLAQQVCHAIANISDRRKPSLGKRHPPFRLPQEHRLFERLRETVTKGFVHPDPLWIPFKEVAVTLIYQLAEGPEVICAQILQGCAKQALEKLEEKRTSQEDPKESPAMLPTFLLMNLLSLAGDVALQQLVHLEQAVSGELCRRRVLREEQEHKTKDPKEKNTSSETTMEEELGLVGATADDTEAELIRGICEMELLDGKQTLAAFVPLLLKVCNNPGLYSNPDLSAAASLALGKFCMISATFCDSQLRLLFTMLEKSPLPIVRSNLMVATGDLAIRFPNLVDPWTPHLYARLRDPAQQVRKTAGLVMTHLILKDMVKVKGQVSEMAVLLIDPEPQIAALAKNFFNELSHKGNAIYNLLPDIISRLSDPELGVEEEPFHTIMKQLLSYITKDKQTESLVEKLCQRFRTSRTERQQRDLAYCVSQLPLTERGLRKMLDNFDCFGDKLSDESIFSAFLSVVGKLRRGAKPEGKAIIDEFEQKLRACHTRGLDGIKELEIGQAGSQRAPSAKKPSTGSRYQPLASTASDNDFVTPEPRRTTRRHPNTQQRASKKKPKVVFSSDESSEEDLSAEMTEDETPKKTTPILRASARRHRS
Chain of UniProt Q9BYG3 (Q9BYG3 whole entry, looked up): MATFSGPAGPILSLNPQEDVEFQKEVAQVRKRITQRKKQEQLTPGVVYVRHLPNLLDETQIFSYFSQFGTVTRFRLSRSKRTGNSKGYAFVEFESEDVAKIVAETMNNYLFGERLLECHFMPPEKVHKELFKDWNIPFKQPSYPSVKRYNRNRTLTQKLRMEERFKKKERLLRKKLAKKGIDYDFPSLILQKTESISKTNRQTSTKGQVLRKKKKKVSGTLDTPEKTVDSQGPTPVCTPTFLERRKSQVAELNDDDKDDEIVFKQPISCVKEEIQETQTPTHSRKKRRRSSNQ
Chain of UniProt O75607 (O75607 whole entry, looked up): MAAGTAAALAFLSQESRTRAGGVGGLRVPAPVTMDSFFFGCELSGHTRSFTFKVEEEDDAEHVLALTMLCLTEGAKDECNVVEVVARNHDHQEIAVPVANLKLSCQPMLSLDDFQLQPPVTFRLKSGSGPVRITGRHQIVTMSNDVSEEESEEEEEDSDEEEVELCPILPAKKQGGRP
Chain of UniProt Q96KB5 (Q96KB5 whole entry, looked up): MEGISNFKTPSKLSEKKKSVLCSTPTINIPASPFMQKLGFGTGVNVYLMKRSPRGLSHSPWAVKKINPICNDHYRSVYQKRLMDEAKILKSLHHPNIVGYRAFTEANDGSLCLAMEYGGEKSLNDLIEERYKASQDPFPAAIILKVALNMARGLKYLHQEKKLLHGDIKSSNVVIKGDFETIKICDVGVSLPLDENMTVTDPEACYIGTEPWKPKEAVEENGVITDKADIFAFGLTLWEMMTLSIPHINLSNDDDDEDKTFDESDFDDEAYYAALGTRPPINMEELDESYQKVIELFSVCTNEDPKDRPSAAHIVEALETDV
Chain of UniProt Q15843 (Q15843 whole entry, looked up): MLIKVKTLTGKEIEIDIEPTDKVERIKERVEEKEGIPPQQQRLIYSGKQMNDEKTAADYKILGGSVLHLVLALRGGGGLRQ

Compound in the assay: Cc1cccc(CC(=O)N2CCc3c2ccc(-c2cn(C)c4ncnc(N)c24)c3F)n1
In words: log2 fold change, soluble protein after heating vs DMSO (PISA); higher = thermal stabilisation; K562 lysate, 10 uM; active = over 0.2 and 3.5 SD of the protein, either way, in both replicates (recomputed). Summed up:
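Quantification was by TMTpro 16plex LC-MS/MS with equalised channel sums, applied to the supernatant after 21,000xg for 90 min. Samples were crude K562 extract at 1 mg/mL protein in PBS pH 7.4 with 1 mM MgCl2, treated with 10 μM compound for 30 min, heated for 3 min across 48°C-58°C, pooled and brought to 0.5% NP-40 at 4°C. Values are log-two fold changes in thermal stability relative to solvent controls, from duplicates.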
For PARD3 (UniProt Q8TEW0), the log2 fold change is 0.069.
The result for NPM3 (UniProt O75607) reads 0.164; that for NCK1 (UniProt P16333), -0.024; that for MYOM1 (UniProt P52179), 0.05.
The figure for OCRL (UniProt Q01968) is 0.047; for NUP188 (UniProt Q5SRE5) it is 0.039; for NDUFS1 isoform 2 (UniProt P28331) it is -0.006.
The figure for NOB1 (UniProt Q9ULX3) is -0.048; for NUMB (UniProt P49757) it is 0.038; for PAIP2 (UniProt Q9BPZ3) it is 0.02.
For the target NEDD8 (UniProt Q15843), the log2 fold change is -0.107.
In the case of NLRP2 (UniProt Q9NX02), the log2 fold change was -0.018.
The figure for NAA35 (UniProt Q5VZE5) is -0.022; for NCAPD2 (UniProt Q15021) it is 0.029; for PBK (UniProt Q96KB5) it is -0.01.
In the case of PAFAH1B3 (UniProt Q15102), the log2 fold change is -0.001.
The result for PAK4 (UniProt O96013) reads -0.12; that for MTA1 (UniProt Q13330), 0.017; that for PAN2 isoform 2 (UniProt Q504Q3), 0.084.
Regarding OSBPL6 isoform 5 (UniProt Q9BZF3), the log2 fold change is 0.004.
The figure for PARP14 (UniProt Q460N5) is 0.
The result for PAK1 (UniProt Q13153) reads -0.005.
The figure for NIPBL (UniProt Q6KC79) is 0.016; for NEK7 (UniProt Q8TDX7) it is 0.15.
As for NCKAP1L (UniProt P55160), the log2 fold change was 0.017.
As for MYH11 isoform 2 (UniProt P35749), the log2 fold change is -0.018.
The figure for OTC (UniProt P00480) is 0.377; for NUB1 (UniProt Q9Y5A7) it is -0.002; for NARF (UniProt Q9UHQ1) it is -0.04.
The result for NEK9 (UniProt Q8TD19) reads 0.019; that for NMRAL1 (UniProt Q9HBL8), 0.011; that for NCAPD3 (UniProt P42695), 0.047.
On to MT-ND1 (UniProt P03886), for which the log2 fold change is 0.007.
The result for MTA3 (UniProt Q9BTC8) reads 0.051; that for NIFK (UniProt Q9BYG3), 0.064.
